About 79,000 compounds went through this panel and 15% of them were active in at least one assay; those are over-represented in the sample as a whole. A number with no mark means an inactive call. The source made the active and inactive calls. Cut-off read from the data, not from the text of the source: active = growth inhibition above about 70%; inactive = the rest.
How the values were obtained:
[1] = NCI Yeast Anticancer Drug Screen. Data for the rad50 strain (AID 155);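 note: 0% = growth of vehicle-only cultures of the same strain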; conditions: S. cerevisiae rad50 strain growth inhibition; at 50.0 µM; active compounds read high
In short: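 Yeast carrying a defined DNA repair defect were exposed to test compounds, and growth was compared with vehicle-treated controls to give percent inhibition.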

[2] = NCI Yeast Anticancer Drug Screen. Data for the mec2-1 strain (AID 157); conditions: S. cerevisiae mec2-1 strain, at 50.0 µM, active compounds read high
In short: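 Test agents were screened against the mec2-1 yeast strain, with defined DNA repair or cell cycle alteration. Growth was scored as inhibition against vehicle-only controls.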

[3] = NCI Yeast Anticancer Drug Screen. Data for the sgs1 mgt1 strain (AID 161);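 note: 0% = growth of cultures given vehicle only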; conditions: S. cerevisiae sgs1 mgt1 strain, at 50.0 µM, active compounds read high
In short: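 Read-out: growth inhibition vs vehicle controls. Cells: mutant yeast strain deficient in DNA damage repair.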

[4] = NCI Yeast Anticancer Drug Screen. Data for the cln2 rad14 strain (AID 165);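 note: 0% = growth equal to vehicle treated cultures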; conditions: S. cerevisiae cln2 rad14 strain, at 50.0 µM, active compounds read high
In short: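 Growth of compound-exposed yeast (cln2 rad14 genotype) measured and expressed as inhibition relative to vehicle.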

[5] = NCI Yeast Anticancer Drug Screen. Data for the bub3 strain (AID 167); conditions: S. cerevisiae bub3 mutant strain, at 50.0 µM, active compounds read high
In short: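 Compounds were applied to a genetically altered yeast strain carrying a cell-cycle control defect. Growth inhibition was scored against vehicle-treated controls.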

[6] = NCI Yeast Anticancer Drug Screen. Data for the mlh1 rad18 strain (AID 175); conditions: S. cerevisiae mlh1 rad18 strain growth inhibition; at 50.0 µM; active compounds read high
In short: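 In this whole-cell yeast screen, a strain with altered DNA damage repair is challenged with compound, and its growth is measured against matched vehicle-treated controls.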

CC(C)(C)c1cc2c(OP(c3ccccc3)c3ccccc3)c(c1)Cc1cc(C(C)(C)C)cc(c1OP(c1ccccc1)c1ccccc1)Cc1cc(C(C)(C)C)cc(c1OP(c1ccccc1)c1ccccc1)Cc1cc(C(C)(C)C)cc(c1OP(c1ccccc1)c1ccccc1)C2
growth inhibition [1]: -11.8% | growth inhibition [2]: -25.9% | growth inhibition [3]: -38.5% | growth inhibition [4]: -5.15% | growth inhibition [5]: -18.7% | growth inhibition [6]: -14.2%

NC(=S)N/N=C/c1ccncc1
growth inhibition [1]: -25.8% | growth inhibition [2]: -10.6% | growth inhibition [3]: -17.6% | growth inhibition [4]: -25.9% | growth inhibition [5]: 9.35% | growth inhibition [6]: -52.9%

NC(=O)CCC(Nc1c2ccccc2nc2ccccc12)C(=O)O (configuration not stated)
growth inhibition [1]: 23.1% | growth inhibition [2]: 3.85% | growth inhibition [3]: 15.7% | growth inhibition [4]: 28.6% | growth inhibition [5]: 1.4% | growth inhibition [6]: 48.2%

CC(C)c1cc(C(C)C)c(S(=O)(=O)N/N=C2\CC3CCC2(C)C3(C)C)c(C(C)C)c1 (configuration not stated)
growth inhibition [1]: -8.7% | growth inhibition [2]: -16.9% | growth inhibition [3]: -13.3% | growth inhibition [4]: -4.35% | growth inhibition [5]: -54.5% | growth inhibition [6]: 0.65%

COc1ccc(-c2cc(-c3ccc(Cl)cc3)on2)cc1
growth inhibition [1]: -15.1% | growth inhibition [2]: 11.2% | growth inhibition [3]: -4.55% | growth inhibition [4]: -35.8% | growth inhibition [5]: 10.6% | growth inhibition [6]: -11.4%

COc1cc(C=C2C(=O)OC(C)(C)OC2=O)cc(OC)c1OC
growth inhibition [1]: 3.45% | growth inhibition [2]: -22.1% | growth inhibition [3]: -11.3% | growth inhibition [4]: 24.3% | growth inhibition [5]: -21.5% | growth inhibition [6]: 9.05%

CC1C/C(=C\c2ccccc2)C(=O)/C1=C/c1ccccc1 (configuration not stated)
growth inhibition [1]: -3.6% | growth inhibition [2]: 17.4% | growth inhibition [3]: 7.3% | growth inhibition [4]: -6.4% | growth inhibition [5]: -2.75% | growth inhibition [6]: -15.9%

Nc1ncnc2c1nnn2C1C=CC(CP(=O)(O)O)C1 (configuration not stated)
growth inhibition [1]: 2.65% | growth inhibition [2]: 8.25% | growth inhibition [3]: 12.9% | growth inhibition [4]: 13.2% | growth inhibition [5]: -4.5% | growth inhibition [6]: 27.7%

C=CCC(OC(=O)C=C(C)C)c1ccc2c(c1)OCO2 (configuration not stated)
growth inhibition [1]: -23.6% | growth inhibition [2]: -31.9% | growth inhibition [3]: -6.65% | growth inhibition [4]: -5.5% | growth inhibition [5]: 38.8% | growth inhibition [6]: 6.3%

COc1ccc(CC(N)C(=O)N2CCCCC2)cc1 (configuration not stated)
growth inhibition [1]: 8.45% | growth inhibition [2]: 0.8% | growth inhibition [3]: 13.2% | growth inhibition [4]: 8.15% | growth inhibition [5]: 8.4% | growth inhibition [6]: 6.75%

Clc1ccc([I+]c2ccc(Cl)cc2)cc1
growth inhibition [1]: 96.2% (active) | growth inhibition [2]: 95.5% (active) | growth inhibition [3]: 97.5% (active) | growth inhibition [4]: 97.4% (active) | growth inhibition [5]: 97% (active) | growth inhibition [6]: 97.2% (active)

Cc1[nH]n(-c2ccccc2)c(=S)c1C(=O)c1ccccc1
growth inhibition [1]: -11.7% | growth inhibition [2]: 1.05% | growth inhibition [3]: 2.55% | growth inhibition [4]: 1.7% | growth inhibition [5]: 2.25% | growth inhibition [6]: 0.45%

O=C(c1ccccc1)N1C(=O)c2ccccc21
growth inhibition [1]: -11.1% | growth inhibition [2]: 5.75% | growth inhibition [3]: -12.8% | growth inhibition [4]: -16.3% | growth inhibition [5]: 9.5% | growth inhibition [6]: -15.5%

Fc1ccc(C(=C(c2ccc(F)cc2)c2ccc(F)cc2)c2ccc(F)cc2)cc1
growth inhibition [1]: 45.5% | growth inhibition [2]: -15.2% | growth inhibition [3]: 36.9% | growth inhibition [4]: 9.55% | growth inhibition [5]: 0.1% | growth inhibition [6]: 7%

COc1ccc(C(=O)NC(=S)Nc2cc(C(F)(F)F)ccc2Cl)cc1
growth inhibition [1]: -18.6% | growth inhibition [2]: 0.1% | growth inhibition [3]: -11.2% | growth inhibition [4]: 84.8% (active) | growth inhibition [5]: -3.8% | growth inhibition [6]: 11.7%

c1ccc2nc3ccccc3cc2c1
growth inhibition [1]: 2.7% | growth inhibition [2]: 19.6% | growth inhibition [3]: 27.1% | growth inhibition [4]: 27.8% | growth inhibition [5]: 3.1% | growth inhibition [6]: 5.95%

N#CSC1CCCCC1SC#N (configuration not stated)
growth inhibition [1]: 11.3% | growth inhibition [2]: 5.8% | growth inhibition [3]: 7.35% | growth inhibition [4]: -13.7% | growth inhibition [5]: -2.55% | growth inhibition [6]: 5.6%

OCCN(CCO)c1ccc(O)cc1
growth inhibition [1]: -6.85% | growth inhibition [2]: 2.3% | growth inhibition [3]: -17.1% | growth inhibition [4]: 13.6% | growth inhibition [5]: -3.6% | growth inhibition [6]: -11.7%

Cc1ccc2cccc(OC(=O)Nc3cc(Cl)c(Cl)cc3Cl)c2n1
growth inhibition [1]: -5.7% | growth inhibition [2]: -17.8% | growth inhibition [3]: 4.5% | growth inhibition [4]: -4.8% | growth inhibition [5]: -14.2% | growth inhibition [6]: 3.9%

CCOC(=O)C#Cc1ccc(C#CC(=O)OCC)cc1
growth inhibition [1]: -0.5% | growth inhibition [2]: 19.4% | growth inhibition [3]: 6.45% | growth inhibition [4]: -2.95% | growth inhibition [5]: 1.95% | growth inhibition [6]: 51%

O=C1NCCCC1CCO (configuration not stated)
growth inhibition [1]: -8.35% | growth inhibition [2]: -3.65% | growth inhibition [3]: -7.95% | growth inhibition [4]: -3.65% | growth inhibition [5]: 5.5% | growth inhibition [6]: -3.85%

CCCCCCCCCCCCCCCCOc1ccc(OC)cc1C(=O)NNC(=S)SC
growth inhibition [1]: 14.7% | growth inhibition [2]: -0.1% | growth inhibition [3]: 24.6% | growth inhibition [4]: 8.55% | growth inhibition [5]: 34% | growth inhibition [6]: 21.2%

C=CCNC(=S)NCc1ccc(Cl)cc1
growth inhibition [1]: 21.3% | growth inhibition [2]: 7.8% | growth inhibition [3]: 22.7% | growth inhibition [4]: -46.6% | growth inhibition [5]: 5.15% | growth inhibition [6]: 12.1%

O=CC(=O)c1ccc(F)cc1
growth inhibition [1]: -20.2% | growth inhibition [2]: -10% | growth inhibition [3]: -0.15% | growth inhibition [4]: -15.2% | growth inhibition [5]: -8.55% | growth inhibition [6]: 2%

CCCC(O)C(=O)C(CCC)N(CC)CC (configuration not stated)
growth inhibition [1]: 2.5% | growth inhibition [2]: -6.85% | growth inhibition [3]: 6.65% | growth inhibition [4]: 18.7% | growth inhibition [5]: 11.1% | growth inhibition [6]: -4.9%

Oc1ccc2ccccc2c1C=Nc1ccc(SSc2ccc(N=Cc3c(O)ccc4ccccc34)cc2)cc1
growth inhibition [1]: -6.6% | growth inhibition [2]: -10.1% | growth inhibition [3]: -19.6% | growth inhibition [4]: -59.5% | growth inhibition [5]: 0.9% | growth inhibition [6]: -3.1%

c1ccc(COC2C3COC(O3)C(OCc3ccccc3)C2OCc2ccccc2)cc1 (configuration not stated)
growth inhibition [1]: 11.7% | growth inhibition [2]: -1.7% | growth inhibition [3]: 26.4% | growth inhibition [4]: 3.2% | growth inhibition [5]: 17.7% | growth inhibition [6]: 22.4%

O=C(Nc1ccn(C2CCC(CO)O2)c(=O)n1)c1ccccc1 (configuration not stated)
growth inhibition [1]: 35.8% | growth inhibition [2]: -3.05% | growth inhibition [3]: -16.7% | growth inhibition [4]: -23.8% | growth inhibition [5]: 4.25% | growth inhibition [6]: -7.55%

CC1C(c2ccccc2)=C(c2ccccc2)C(c2ccccc2)=C(c2ccccc2)C1c1ccccc1 (configuration not stated)
growth inhibition [1]: 27.6% | growth inhibition [2]: -19.8% | growth inhibition [3]: 2.6% | growth inhibition [4]: -5.55% | growth inhibition [5]: -1.2% | growth inhibition [6]: -10.7%

O=S(=O)(CCS(=O)(=O)c1ccccc1)c1ccccc1
growth inhibition [1]: -11.4% | growth inhibition [2]: -10.2% | growth inhibition [3]: -22.9% | growth inhibition [4]: -41.5% | growth inhibition [5]: -15.3% | growth inhibition [6]: -0.1%

C(=N[C@H]1CCCC[C@H]1N=Cc1ccc[nH]1)c1ccc[nH]1
growth inhibition [1]: 14.8% | growth inhibition [2]: -3.6% | growth inhibition [3]: 8.75% | growth inhibition [4]: 3.45% | growth inhibition [5]: 13.9% | growth inhibition [6]: 20.7%

Cc1c(C)n(S(=O)(=O)c2ccccc2)c2ccccc12
growth inhibition [1]: 20.6% | growth inhibition [2]: 10.4% | growth inhibition [3]: 21.4% | growth inhibition [4]: 27.9% | growth inhibition [5]: 13.2% | growth inhibition [6]: 27.4%

COc1ccc(/C=C2\N=C(c3cc(OC)c(OC)c(OC)c3)OC2=O)cc1Br
growth inhibition [1]: -6.95% | growth inhibition [2]: -6.7% | growth inhibition [3]: 21.6% | growth inhibition [4]: -0.4% | growth inhibition [5]: 6.2% | growth inhibition [6]: 2.1%

O=C(Nc1cccc2c(NC(=O)N3CCCCC3)cccc12)N1CCCCC1
growth inhibition [1]: -16.2% | growth inhibition [2]: -26.2% | growth inhibition [3]: 1.25% | growth inhibition [4]: 4.1% | growth inhibition [5]: 9.55% | growth inhibition [6]: 2.8%

C[N+](C)(C)CC(=O)N/N=C(/Cc1nc2ccc([N+](=O)[O-])cc2[nH]c1=O)C(=O)Nc1cc(C(F)(F)F)ccc1Cl
growth inhibition [1]: -13.2% | growth inhibition [2]: 3.7% | growth inhibition [3]: 3.35% | growth inhibition [4]: 8.55% | growth inhibition [5]: -5.4% | growth inhibition [6]: 16.2%

CC(=O)C1CN(C)CCC1=O (configuration not stated)
growth inhibition [1]: -20% | growth inhibition [2]: -4.55% | growth inhibition [3]: -19.8% | growth inhibition [4]: -11.2% | growth inhibition [5]: -13.7% | growth inhibition [6]: 16.9%

C=CCCCCCCCCCCCCCCC
growth inhibition [1]: -36% | growth inhibition [2]: -26.9% | growth inhibition [3]: -26.2% | growth inhibition [4]: 5.3% | growth inhibition [5]: -31.9% | growth inhibition [6]: -35%

CC1(C)N=C(N)N=C(N)N1CCCCc1ccccc1
growth inhibition [1]: -23.7% | growth inhibition [2]: -41.9% | growth inhibition [3]: -27.4% | growth inhibition [4]: -25.4% | growth inhibition [5]: -71.8% | growth inhibition [6]: -16.6%

CCc1n[nH]c(=O)n1/N=C/c1ccccc1O
growth inhibition [1]: -9.2% | growth inhibition [2]: 3.8% | growth inhibition [3]: -5.75% | growth inhibition [4]: 3.4% | growth inhibition [5]: -0.35% | growth inhibition [6]: 24.6%

CN(C)S(=O)(=O)c1c(N)ncn1C
growth inhibition [1]: 12.7% | growth inhibition [2]: 6.85% | growth inhibition [3]: -9.1% | growth inhibition [4]: 7.25% | growth inhibition [5]: 9.65% | growth inhibition [6]: 5%

COc1ccc2nc(-c3ccccc3)cc(N=[N+]=[N-])c2c1
growth inhibition [1]: 1.9% | growth inhibition [2]: -0.85% | growth inhibition [3]: -12.7% | growth inhibition [4]: -5.35% | growth inhibition [5]: -23.1% | growth inhibition [6]: -12%

C=CCN(CC=C)C(=O)C(=C)C
growth inhibition [1]: 3.3% | growth inhibition [2]: -0.05% | growth inhibition [3]: -5.5% | growth inhibition [4]: 2.6% | growth inhibition [5]: 3.7% | growth inhibition [6]: -4.1%
